# Source: PubChem BioAssay AID1345085 (National Center for Advancing Translational Sciences (NCATS), 2018)
# Records with an inconclusive call do not appear. Unmarked numbers belong to inactive results. The source made the active and inactive calls. The call rests on the fitted dose curve; in most records, active means well fitted cell-killing curve with a large enough effect; inconclusive means small, poorly fitted or top-dose-only effect, or effect the other way; inactive means no such curve, though single readings can be large or run the other way.
# Test system: Hek293T
# Experiment: Confirmatory qHTS for gynecologic anti-cancer compounds from libraries of approved drugs and bioactive compounds; further: nearly all actives have a fitted effect of over 55% in size
# Details: gynecologic cancer cell panel viability, ATPlite luminescence, 48 h; series mostly up to 57.6 µM; activity change, negative = viability loss: at the top concentration
# How it was run: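 ATPlite luminescence read-out of cell viability; IC50 from 11-point 1:3 titrations, 57.5 uM to 0.977 nM, 48 h compound exposure at 37 C, 5% CO2. Cells seeded at 1,000/well 16 h before dosing.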
# On the % scale 0 is the no-effect control and ±100 the full control effect; potency means the concentration at half of the fitted maximal effect.
SMILES,Potency,"activity change, negative = viability loss"
CC(C)C[C@H](NC(=O)[C@@H](NC(=O)c1cccc(-c2ccccc2)n1)[C@@H](C)O)B(O)O,0.193 µM (active),
CN1C2CCC1CC(OC(=O)[C@H](CO)c1ccccc1)C2 (stereo partly specified),,0.591%
Cc1ccccc1C(OCCN(C)C)c1ccccc1 (stereo unspecified),,1.95%
COc1cc(N2CCC(N3CCN(C)CC3)CC2)ccc1Nc1ncc(Cl)c(Nc2ccccc2S(=O)(=O)C(C)C)n1,21.7 µM (active),
CC(C)C[C@H](NC(=O)[C@H](CCc1ccccc1)NC(=O)CN1CCOCC1)C(=O)N[C@@H](Cc1ccccc1)C(=O)N[C@@H](CC(C)C)C(=O)[C@@]1(C)CO1,3.43 µM (active),
CC(C)CC(=O)Nc1n[nH]c2c1CN(C(=O)C1CCN(C)CC1)C2(C)C,1.37 µM (active),
CNC(=O)c1nn(C)c2c1C(C)(C)Cc1cnc(Nc3ccc(N4CCN(C)CC4)cc3)nc1-2,4.32 µM (active),
Cc1cc(Nc2nc(N[C@@H](C)c3ccc(F)cc3)c(C#N)cc2F)n[nH]1,,-34.8%
CCC(=O)N1CCN(c2ccc(-n3c(=O)ccc4cnc5ccc(-c6cnc7ccccc7c6)cc5c43)cc2C(F)(F)F)CC1,0.0498 µM (active),
CN(C)/N=N/c1nc[nH]c1C(N)=O,,9.55%
CCCCc1oc2ccc(NS(C)(=O)=O)cc2c1C(=O)c1ccc(OCCCN(CCCC)CCCC)cc1,27.3 µM (active),
NC(=O)c1cccc2cn(-c3ccc([C@@H]4CCCNC4)cc3)nc12,,-15.5%
Cc1cnc(Nc2ccc(CN3CCOCC3)cc2)nc1Nc1cccc(S(=O)(=O)NC(C)(C)C)c1,17.2 µM (active),
COc1cc2c(cc1-c1c(C)noc1C)ncc1[nH]c(=O)n(C(C)c3ccccn3)c12 (stereo unspecified),,13.3%
O=C1c2c(O)ccc(O)c2C(=O)c2c(NCCNCCO)ccc(NCCNCCO)c21,0.863 µM (active),
Nc1nccc(Oc2ccc(NC(=O)c3c[nH]cc(-c4ccc(F)cc4)c3=O)cc2F)c1Cl,13.7 µM (active),
Cn1c(=O)c(-c2c(Cl)cccc2Cl)cc2cnc(Nc3cccc(C(=O)O)c3)nc21,,0.231%
COc1cc2c(NC3CCN(C(C)C)CC3)nc(C3CCCCC3)nc2cc1OCCCN1CCCC1,9.68 µM (active),

SMILES,Potency,"activity change, negative = viability loss"
Nc1ccc(-c2ccc3ncc4ccc(=O)n(-c5cccc(C(F)(F)F)c5)c4c3c2)cn1,0.0544 µM (active),
Cc1cc(C2CCCCC2)n(O)c(=O)c1,11.1 µM (active),
O=C(/C=C/c1cccc(S(=O)(=O)Nc2ccccc2)c1)NO,1.88 µM (active),
CC(C)n1nc(-c2cc3cc(O)ccc3[nH]2)c2c(N)ncnc21,6.85 µM (active),
CC(Oc1cc(-n2cnc3ccc(CN4CCN(C)CC4)cc32)sc1C(N)=O)c1ccccc1C(F)(F)F (stereo unspecified),24.3 µM (active),
Cc1nc(N)nc(N)c1-c1ccc(Cl)c(Cl)c1,1.22 µM (active),
CN(C)CC/C=C1\c2ccccc2COc2ccccc21,,-37.8%
CCc1c2c(nc3ccc(O)cc13)-c1cc3c(c(=O)n1C2)COC(=O)[C@]3(O)CC,0.611 µM (active),
CC(=O)O[C@H]1C(=O)[C@@]2(C)[C@H]([C@H](OC(=O)c3ccccc3)[C@]3(O)C[C@H](OC(=O)[C@H](O)[C@@H](NC(=O)c4ccccc4)c4ccccc4)C(C)=C1C3(C)C)[C@]1(OC(C)=O)CO[C@@H]1C[C@@H]2O,,4.91% [at 10.7 µM]
COC(C(=O)N1Cc2[nH]nc(NC(=O)c3ccc(N4CCN(C)CC4)cc3)c2C1)c1ccccc1 (stereo unspecified),,3.38%
CC(C)(C)C(=O)OCOP(=O)(COCCn1cnc2c(N)ncnc21)OCOC(=O)C(C)(C)C,3.43 µM (active),
CC(C)C[C@H](NC(=O)[C@H](Cc1ccccc1)NC(=O)c1cnccn1)B(O)O,0.0306 µM (active),
O=C(O)c1ccc(Nc2ncc3c(n2)-c2ccc(Cl)cc2C(c2c(F)cccc2F)=NC3)cc1,,11.7%
Cc1cnc(Nc2cccc(CN3CCOCC3)c2)nc1Nc1cccc(S(=O)(=O)NC(C)(C)C)c1,,-9.54%
CCCCc1nc2cc(/C=C/C(=O)NO)ccc2n1CCN(CC)CC,1.72 µM (active),
Cc1ccc(C(=O)Nc2ccc(Oc3cc4cnn(C)c4cc3-c3cn[nH]c3)c(F)c2)c(=O)n1-c1ccc(F)cc1,1.93 µM (active),
CC(C)Oc1ccc2c(=O)c(-c3ccccc3)coc2c1,4.85 µM (active),
Cn1cc(-c2[nH]c3cc(NC(=O)[C@H](N)C4CCCCC4)cc4c3c2C=NNC4=O)cn1,0.432 µM (active),
